Records with an inconclusive call do not appear. The source made the active and inactive calls. Unless noted, the call rests on the fitted dose curve; in most records, active means well fitted curve in the direction sought with a large enough effect in the repeat runs; inconclusive means weak or mixed curves; inactive means no such curve, though single readings can be large; an effect the other way counts as inactive or inconclusive.
Columns and labels:
[1] = A CellTox Green Cytotoxicity Assay to monitor cytotoxicity in HEK293 cells - 32 hour (AID 1224881); further: nearly all actives have a fitted effect of over 40% in size
In short: (§1)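 Cells (HEK293, 600/well) and dye reagent are dispensed together. After 5 h at 37 C, 23 nL compound is pinned in. Plates stay at 37 C for 40 h with fluorescence read at 0h, 8h, 16h, 24h, 32h and 40h.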

[2] = A CellTox Green Cytotoxicity Assay to monitor cytotoxicity in HepG2 cells - 0 hour (AID 1224882); further: nearly all actives have a fitted effect of over 35% in size
In short: (§2)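 Cells and non-lytic dye reagent are dispensed together (600 HepG2 cells/well) and incubated 5 h before DMSO compound transfer. Kinetic fluorescence is then recorded in the same wells during 40 h at 37 C.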

[3] = A CellTox Green Cytotoxicity Assay to monitor cytotoxicity in HEK293 cells - 8 hour (AID 1224884); further: nearly all actives have a fitted effect of over 35% in size
In short: as §1

[4] = qHTS RealTime-Glo MT Cell Viability Assay in HepG2 cells - 16 hour (AID 1224885); further: nearly all actives have a fitted effect of over 50% in size
In short: (§3)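 Cells + NanoLuc/prosubstrate dispensed (600 cells/well) → 5 h at 37 C/5% CO2 → compounds in DMSO transferred → 40 h incubation at 37 C, luminescence read at 0, 8, 16, 24, 32, 40 h.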

[5] = qHTS RealTime-Glo MT Cell Viability Assay in HEK293 cells - 24 hour (AID 1224886); further: top concentration of the series differs between compounds; nearly all actives have a fitted effect of over 50% in size
In short: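 Tox21 10K qHTS, HEK293, 600 cells/well, RealTime-Glo reagent co-dispensed with cells; 5 h preincubation, compound by pintool, 37 C, luminescence at 0–40 h.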

[6] = qHTS RealTime-Glo MT Cell Viability Assay in HEK293 cells - 8 hour (AID 1224887); further: top concentration of the series differs between compounds; nearly all actives have a fitted effect of over 50% in size
In short: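 Real-time viability in HEK293: signal arises when living cells convert a prosubstrate for NanoLuc in the medium, so luminescence tracks viable cell number. Compound (23 nL, DMSO) added 5 h post-seeding; kinetic reads at 0–40 h, 37 C.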

[7] = A CellTox Green Cytotoxicity Assay to monitor cytotoxicity in HEK293 cells - 16 hour (AID 1224888); further: nearly all actives have a fitted effect of over 35% in size
In short: as §1

[8] = qHTS RealTime-Glo MT Cell Viability Assay in HepG2 cells - 0 hour (AID 1224889); further: nearly all actives have a fitted effect of over 50% in size
In short: as §3

[9] = A CellTox Green Cytotoxicity Assay to monitor cytotoxicity in HepG2 cells - 8 hour (AID 1224890); further: nearly all actives have a fitted effect of over 45% in size
In short: as §2

[10] = qHTS assay to identify small molecule antagonists of the estrogen receptor alpha (ER-alpha) signaling pathway using the BG1 cell line in the presence of 0.1 nM 17-beta-estradiol - cell viability counter screen (AID 1259241); further: nearly all actives have a fitted effect of over 40% in size
In short: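 CellTiter-Fluor read (30 min, 37C) on ER-alpha/ERE-luc VM7Luc4E2 cells; 22 hr compound treatment; agonist 0.1 nM E2 final; same-well multiplex.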

[11] = qHTS assay to identify small molecule antagonists of the androgen receptor (AR) signaling pathway using the MDA cell line in the presence of 0.5 nM R1881 - cell viability counter screen (AID 1259242); further: nearly all actives have a fitted effect of over 45% in size
In short: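 Steps: plate MDA-kb2 cells, rest 5 hr at 37C without CO2; pin in compounds in DMSO; add R1881 to 0.5 nM final; incubate 16 hr; add CellTiter-Fluor, 30 min; read fluorescence.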

[12] = molecular target: Estrogen receptor (Homo sapiens) (UniProt P03372); test: qHTS assay to identify small molecule antagonists of the estrogen receptor alpha (ER-alpha) signaling pathway using the BG1 cell line in the presence of 0.1 nM 17-beta-estradiol (AID 1259244); further: nearly all actives have a fitted effect of over 50% in size
Chain of Estrogen receptor (Homo sapiens) (P03372 whole entry, looked up): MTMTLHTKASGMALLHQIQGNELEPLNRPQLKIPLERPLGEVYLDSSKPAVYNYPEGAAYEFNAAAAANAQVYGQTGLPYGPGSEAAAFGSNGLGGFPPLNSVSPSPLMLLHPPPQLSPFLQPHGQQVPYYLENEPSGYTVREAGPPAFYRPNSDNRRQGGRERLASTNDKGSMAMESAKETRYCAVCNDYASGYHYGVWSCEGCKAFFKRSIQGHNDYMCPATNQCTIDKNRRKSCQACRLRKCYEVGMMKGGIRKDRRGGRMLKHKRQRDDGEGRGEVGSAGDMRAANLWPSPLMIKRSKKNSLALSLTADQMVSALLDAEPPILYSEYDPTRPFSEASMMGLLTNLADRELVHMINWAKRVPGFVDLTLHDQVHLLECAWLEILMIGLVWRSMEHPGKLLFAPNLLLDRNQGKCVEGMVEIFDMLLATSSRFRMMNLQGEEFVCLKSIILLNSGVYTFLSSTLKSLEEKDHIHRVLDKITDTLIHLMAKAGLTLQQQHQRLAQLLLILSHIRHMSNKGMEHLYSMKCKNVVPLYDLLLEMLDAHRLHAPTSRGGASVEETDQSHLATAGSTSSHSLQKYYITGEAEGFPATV
In short: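 Antagonist mode: compounds in DMSO are pinned onto VM7Luc4E2 reporter cells, 0.1 nM final 17beta-estradiol is added, and after 22 h at 37C luciferase luminescence is measured with ONE-Glo.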

[13] = qHTS assay to identify small molecule phospholipidosis (PLD) inducers (AID 1259344; active means well fitted curve in the direction sought with a large enough effect; an effect the other way counts as inactive or inconclusive)
In short: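 Cells (HepG2, 900 per well) attach for 4 h, receive LipidTOX Red and compound together, incubate 24 h at 37 C, are fixed 30 min with paraformaldehyde/Hoechst, then imaged at one site per well.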

[14] = qHTS assay to identify small molecule HDAC inhibitors (AID 1259364);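 further: wild-type HCT-116 cells with endogenous class I/II HDAC activity; top concentration of the series differs between compounds; nearly all actives have a fitted effect of over 45% in size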
In short: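 Cells (HCT-116, wild type) are seeded at 1,500 per well, incubated overnight, treated with compound in DMSO for 2 hr, then developed with HDAC-Glo I/II reagent for 30 min at room temperature.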

[15] = qHTS assay to identify small molecule HDAC inhibitors - cell viability counter screen (AID 1259365)
In short: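 To flag cytotoxic hits, 1,500 wild-type HCT-116 cells per well, plated the day before, receive test compounds for 2hr at 37 C before CellTiter-Glo reagent and a luminescence read.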

[16] = qHTS assay to identify small molecule agonists of the sonic hedgehog signaling (Shh) pathway - cell viability counter screen (AID 1259366); further: nearly all actives have a fitted effect of over 50% in size
In short: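 Fluorescence from CellTiter-Fluor reports live cells in this counter screen. NIH/3T3-derived Gli1-Luc reporter cells receive test compounds for 24hr at 37C; reagent goes in at 23hr.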

[17] = qHTS assay to identify small molecule antagonists of the sonic hedgehog signaling (Shh) pathway - cell viability counter screen (AID 1259367); further: nearly all actives have a fitted effect of over 55% in size
In short: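 Cytotoxicity was assessed in parallel with Shh reporter activity by measuring live-cell protease fluorescence (CellTiter-Fluor) in NIH/3T3 cells stably carrying Gli1-Luc, treated with compound under conditioned medium stimulation for 23 hr plus 1 hr reagent incubation.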

[18] = qHTS assay to identify small molecule agonists of the sonic hedgehog signaling (Shh) pathway (AID 1259368; calls by dose curve;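 further: NIH/3T3-derived 3T3Gli1-Luc cells carrying a stable Gli1-driven firefly luciferase reporter; series mostly up to about 92 µM; nearly all actives have a fitted effect of over 15% in size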)
In short: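 Cells of a mouse NIH/3T3 clone stably expressing luciferase under the Gli1 transcriptional response element are exposed to test chemicals for 24 hr at 37 C. Pathway activation is detected as a rise in luminescence.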

[19] = A CellTox Green Cytotoxicity Assay to monitor cytotoxicity in HepG2 cells - 32 hour (AID 1224883); further: nearly all actives have a fitted effect of over 50% in size
In short: as §2

[20] = molecular target: Androgen receptor (Homo sapiens) (UniProt P10275); test: qHTS assay to identify small molecule antagonists of the androgen receptor (AR) signaling pathway using the MDA cell line in the presence of 0.5 nM R1881 (AID 1259243); further: nearly all actives have a fitted effect of over 50% in size
Chain of Androgen receptor (Homo sapiens) (P10275 whole entry, looked up): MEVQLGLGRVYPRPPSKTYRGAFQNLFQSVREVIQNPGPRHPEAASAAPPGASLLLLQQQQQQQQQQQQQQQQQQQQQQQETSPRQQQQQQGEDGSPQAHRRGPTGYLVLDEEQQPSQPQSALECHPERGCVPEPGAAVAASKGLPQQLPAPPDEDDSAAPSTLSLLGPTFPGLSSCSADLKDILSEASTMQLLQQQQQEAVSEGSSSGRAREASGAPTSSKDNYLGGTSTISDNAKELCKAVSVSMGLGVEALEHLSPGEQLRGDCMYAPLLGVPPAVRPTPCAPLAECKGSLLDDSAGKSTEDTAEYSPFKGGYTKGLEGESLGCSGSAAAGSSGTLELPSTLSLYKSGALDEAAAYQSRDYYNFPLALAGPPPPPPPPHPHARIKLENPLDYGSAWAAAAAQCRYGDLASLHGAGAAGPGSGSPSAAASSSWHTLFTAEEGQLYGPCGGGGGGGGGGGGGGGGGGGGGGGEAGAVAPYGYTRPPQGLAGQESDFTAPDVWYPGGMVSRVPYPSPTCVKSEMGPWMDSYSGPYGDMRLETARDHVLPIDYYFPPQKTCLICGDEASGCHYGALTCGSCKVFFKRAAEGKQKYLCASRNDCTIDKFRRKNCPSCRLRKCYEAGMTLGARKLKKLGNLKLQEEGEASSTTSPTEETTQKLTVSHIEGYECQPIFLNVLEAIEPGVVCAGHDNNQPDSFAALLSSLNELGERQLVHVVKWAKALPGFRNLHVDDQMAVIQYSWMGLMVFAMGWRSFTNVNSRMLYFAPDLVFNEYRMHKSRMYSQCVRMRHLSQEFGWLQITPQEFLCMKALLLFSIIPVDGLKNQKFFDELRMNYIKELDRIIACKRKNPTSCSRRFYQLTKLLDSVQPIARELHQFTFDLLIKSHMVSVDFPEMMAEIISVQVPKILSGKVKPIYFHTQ
In short: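 Stably transfected MDA-kb2 cells express luciferase from an MMTV promoter bearing both AR and GR response elements. Compounds plus 0.5 nM R1881 (final) were incubated 16 hr at 37C without CO2, then luminescence measured.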

Measured: Potency

C=CCN=C=S
not listed: [19] | [20]
inactive: all other assays above

Cc1ccc(N=C=O)cc1N=C=O
not listed: [12] | [13] | [14] | [19] | [20]
inactive: all other assays above

NNc1ccccc1
not listed: [12] | [14] | [19] | [20]
inactive: all other assays above

CNCC(O)c1ccc(O)cc1 (configuration not stated)
not listed: [19] | [20]
inactive: all other assays above

OC[C@@H](O)[C@H]1O[C@@H]2O[C@H](C(Cl)(Cl)Cl)O[C@@H]2[C@H]1O
not listed: [1] | [14] | [20]
inactive: all other assays above

Nc1ccc([As](=O)(O)O)cc1
not listed: [1] | [14] | [20]
inactive: all other assays above

O=[N+]([O-])c1ccc(Cl)cc1
not listed: [12] | [13] | [14] | [20]
inactive: all other assays above

CC(C)(C)C(=O)CCl
not listed: [13] | [19]
inactive: all other assays above

OCc1ccco1
not listed: [13] | [14] | [19] | [20]
inactive: all other assays above

Cc1cccc(N)c1C
not listed: [13] | [14] | [19] | [20]
inactive: all other assays above

CN(C)C(=O)Cl
not listed: [1] | [13] | [20]
inactive: all other assays above

O=[N+]([O-])c1cc([As](=O)(O)O)ccc1O
not listed: [1] | [20]
inactive: all other assays above

O=C/C=C/c1ccccc1
not listed: [1] | [14] | [19] | [20]
inactive: all other assays above

CCCCCCCCCCCCCCCCCC(=O)O
not listed: [1] | [12] | [13] | [14] | [20]
inactive: all other assays above

C=CC(=O)OCC(CC)CCCC (configuration not stated)
not listed: [1] | [12] | [13] | [20]
inactive: all other assays above

CCCCC(CC)C(=O)Cl (configuration not stated)
not listed: [1] | [13] | [14] | [19] | [20]
inactive: all other assays above

COS(=O)(=O)OC
not listed: [1] | [13] | [19] | [20]
inactive: all other assays above

CNC(=O)Oc1cccc2ccccc12
not listed: [1] | [19] | [20]
inactive: all other assays above
